Compound activity as filed in PubChem.
Sampled rows, rich in hits. Any-hit rate of the full collection: about 7.4%.
FLuc counter = counter-screen for miR-21 project: firefly luciferase inhibitors or activators. purified FLuc, Km substrates, luminescence inhibition. Potency, µM (top dose mostly 57.5 µM), hits mostly inhibitors. hit rate 6.9% among 360,000. AID 588342; further: nearly all actives have a fitted effect of over 55% in size
Target sequence (P08659 whole entry, looked up): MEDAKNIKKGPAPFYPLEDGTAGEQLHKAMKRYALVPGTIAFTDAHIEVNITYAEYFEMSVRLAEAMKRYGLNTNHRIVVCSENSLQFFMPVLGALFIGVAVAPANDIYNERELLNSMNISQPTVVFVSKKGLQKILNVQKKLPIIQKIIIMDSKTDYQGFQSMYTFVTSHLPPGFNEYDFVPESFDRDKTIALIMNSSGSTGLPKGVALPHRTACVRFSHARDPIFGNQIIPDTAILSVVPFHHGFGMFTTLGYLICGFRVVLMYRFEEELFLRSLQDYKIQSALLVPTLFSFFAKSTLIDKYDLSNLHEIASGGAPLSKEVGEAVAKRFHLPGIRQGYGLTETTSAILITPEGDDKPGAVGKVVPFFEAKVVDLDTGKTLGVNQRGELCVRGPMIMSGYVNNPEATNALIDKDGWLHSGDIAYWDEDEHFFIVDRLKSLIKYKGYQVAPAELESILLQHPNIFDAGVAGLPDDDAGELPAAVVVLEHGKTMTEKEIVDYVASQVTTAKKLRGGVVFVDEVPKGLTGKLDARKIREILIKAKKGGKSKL
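Purified P. pyralis luciferase, 10 nM final, with Km-level 10 uM D-luciferin and 10 uM ATP in 50 mM Tris acetate pH 7.5, 10 mM Mg acetate, 0.01% Tween-20, 0.05% BSA; 6-point qHTS titration about 60 µM downward; luminescence read.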
SMN2 splice up = SMN2 splice variant enhancement | HEK293 SMN2-luciferase splicing reporter, luminescence, 30-36 h | Potency, µM (highest dose often 46.1 µM), usual class: activators | hit rate 2.8% among 210,000; further: nearly all actives have a fitted effect of over 55% in size
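HEK293 cells carry an SMN2 minigene-luciferase reporter in which exon 7 inclusion puts luciferase in frame. Cells were seeded at 2000 cells/well, attached for 10-12 hours, then exposed to compounds for 30-36 hours at 37C before ONE-Glo luminescence.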
ELG1 genotoxic = inducers of genotoxicity in HEK293T ELG1-luciferase cells; HEK293T ELG1-luciferase reporter, luminescence, 16 h; Potency, µM (series often up to 46 µM), most hits filed as activators; hit rate 1.3% among 330,000; further: nearly all actives have a fitted effect of over 60% in size
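After overnight (16 hr) compound treatment at 37 °C, ELG1-luciferase HEK293T cells were lysed with ONE-Glo; luminescence quantified 30 min later at room temperature.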
NPC1 prom act = activates the NPC1 promoter. Huh7 NPC1 promoter luciferase reporter, 24 h. Potency, µM (top dose mostly 9.22 µM), most hits filed as activators. hit rate 2.4% among 320,000. AID 485313; further: nearly all actives have a fitted effect of over 60% in size
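Huh7 reporter cells (NPC1 promoter driving luciferase) are dosed with compound for 24 h at 37 °C, 5% CO2; luciferase detection reagent is then added and luminescence measured after 10 min at ambient temperature.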
Luc counter = blocks Kinase-Glo luciferase, a counter-screen artifact; Q27757; Kinase-Glo luciferase, ATP luminescence, 8 min; Potency, µM (titrated, usually from 38.3 µM), hits mostly inhibitors; hit rate 0.28% among 200,000; further: nearly all actives have a fitted effect of over 60% in size
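Inhibition of Kinase-Glo luciferase light generation was assessed at 10 uM ATP in pH 7.2 imidazole buffer, with luminescence measured after eight minutes at ambient temperature.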
Rab9 promoter act = Rab9 promoter activation; Potency, µM (titrated, usually from 9.22 µM), usual class: activators; Huh7 Rab9 promoter-luciferase reporter, luminescence, 24 h; AID 485297; hit rate 2.8% among 320,000; further: nearly all actives have a fitted effect of over 60% in size
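Cell-based reporter: Huh7 stable for Rab9 promoter-driven luciferase, plated in reduced-serum medium with 10% FBS at 1500 cells/well, compound-treated 24 h at 37 °C, luminescence read after 10 min reagent.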
Hits are given with their value; [ ] = another dose, or the depositor's remark. The call rests on the fitted dose curve; in most records, active means well fitted curve in the direction sought with a large enough effect; inconclusive means small, poorly fitted or top-dose-only effect, or another doubt; inactive means no such curve, though single readings can be large; an effect the other way counts as inactive or inconclusive.

O=C1CCC(=O)N1c1ccc(CSc2nc3ccccc3[nH]2)cc1 was read as FLuc counter inconclusive, SMN2 splice up inactive, ELG1 genotoxic inconclusive, NPC1 prom act inactive, Luc counter inactive and Rab9 promoter act inactive.
Screening Oc1ccc(-c2cn3ccccc3n2)cc1 returned FLuc counter 5.36µM, ELG1 genotoxic inconclusive, NPC1 prom act 2.24µM and Rab9 promoter act 2.82µM.
CCn1nnnc1SCC(=O)Nc1ccc2c(c1)OCCO2 was read as FLuc counter 15µM, SMN2 splice up 11µM, ELG1 genotoxic inconclusive, NPC1 prom act 2.8µM, Luc counter inactive and Rab9 promoter act inconclusive.
For CCc1cccc(N2C(=O)N(Cc3c(F)cccc3Cl)c3ccccc3S2(=O)=O)c1 the results were FLuc counter inactive.
COc1ccccc1N(/N=C1\Sc2ccccc2C1=O)C(C)=O was read as FLuc counter 12µM, ELG1 genotoxic 0.92µM, NPC1 prom act inactive and Rab9 promoter act 4.5µM.
c1ccc(Nc2ncnc3sccc23)cc1 was read as FLuc counter inconclusive, ELG1 genotoxic inactive, NPC1 prom act inactive and Rab9 promoter act inactive.
`COc1cccc(C(=O)Nc2cccc(-c3cn4c(C)csc4n3)c2)c1OC` gave FLuc counter 7.6µM.
Nc1c(-c2nc(-c3cccs3)no2)nnn1-c1ccc(Cl)cc1 was read as FLuc counter inactive.
For Cc1ccc2sc(NNC(=O)c3cc(=O)c4ccccc4o3)nc2c1C the results were FLuc counter 9.5µM, ELG1 genotoxic inconclusive, NPC1 prom act inactive and Rab9 promoter act inactive.
For NC(N)=N[C@H](CC(=O)O)c1ccccc1 the results were SMN2 splice up inactive[9.22 µM] and Luc counter inactive[7.66 µM].
Screening Cc1ccc(C)c(N2CCN(C(=O)C(C)n3c(C)c4cnn(-c5ccccc5)c(=O)c4c3C)CC2)c1 (configuration not stated) returned FLuc counter inactive and SMN2 splice up inactive.
Screening Cc1ccc(-c2cc3ncc(C#N)c(N)n3n2)cc1 returned FLuc counter inactive, SMN2 splice up inconclusive, ELG1 genotoxic inconclusive, NPC1 prom act 2.8µM, Luc counter inactive and Rab9 promoter act 2.8µM.
`COCCn1c(C)cc(O)c(C(c2ccccc2)N2CCN(c3ccccc3)CC2)c1=O` (configuration not stated) gave FLuc counter inactive.
Screening CCc1cccc(C)c1NC(=O)Cn1ccn(-c2ccc(F)cc2)c(=O)c1=O returned FLuc counter inactive.
Cc1ccc(C)c(NC(=O)/C(C#N)=C/c2ccc[nH]2)c1 was read as FLuc counter inactive, ELG1 genotoxic inactive, NPC1 prom act inactive and Rab9 promoter act inactive.
`COc1cc(OC)cc(C(=O)Nc2cccc(NC(=O)c3ccccc3)c2)c1` gave FLuc counter 17µM, ELG1 genotoxic inactive, NPC1 prom act inactive and Rab9 promoter act inactive.
`CN(C)c1ccc(/C=N\NC(=S)SCN2C(=O)C3CCC(C)(C2=O)C3(C)C)cc1` (configuration not stated) gave FLuc counter 8.5µM, SMN2 splice up inactive, ELG1 genotoxic inactive, NPC1 prom act inactive, Luc counter inactive and Rab9 promoter act inactive.
COc1ccccc1CNC(=O)C(Cc1ccccc1)NS(=O)(=O)c1ccc2c(c1)CCN2C(C)=O (configuration not stated) was read as FLuc counter inactive and SMN2 splice up inactive.
`CCOC(=O)c1c(C)c(-c2ccccc2)n(CC(=O)NCc2cccc(OC)c2)c1C` gave FLuc counter inactive and SMN2 splice up inactive.
`COc1cccc(-c2noc(-c3cccs3)n2)c1` gave FLuc counter 2.1µM, SMN2 splice up 13µM, ELG1 genotoxic 1.3µM, NPC1 prom act inconclusive, Luc counter inactive and Rab9 promoter act 1µM.
CC(C)(C)c1ccc(-c2nc(-c3ccncc3)no2)cc1 was read as FLuc counter 0.953µM, SMN2 splice up inactive, ELG1 genotoxic inconclusive, NPC1 prom act 0.398µM, Luc counter inactive and Rab9 promoter act 0.447µM.
`O=C(O)c1ccc2nc3c(nc2c1)-c1ccccc1C3=O` gave FLuc counter 15µM, SMN2 splice up inactive, ELG1 genotoxic inactive, NPC1 prom act inactive, Luc counter inconclusive and Rab9 promoter act inconclusive.
CCOc1ccccc1NC(=O)c1cc(S(=O)(=O)N2CCOCC2)cn1C was read as FLuc counter inactive.
For CC(=Nc1cccc(C)c1)c1sc2ccccc2c1O the results were FLuc counter 3µM, SMN2 splice up 13µM, ELG1 genotoxic 9.2µM, NPC1 prom act inactive, Luc counter inactive and Rab9 promoter act inconclusive.
Screening N/C(=N\OC(=O)c1ccc(Cl)cc1[N+](=O)[O-])c1ccccn1 returned FLuc counter 3.38µM, ELG1 genotoxic 20.6µM, NPC1 prom act inconclusive and Rab9 promoter act inconclusive.
`Nc1ccc2oc(CCc3ccccc3)nc2c1` gave FLuc counter 9.5µM, SMN2 splice up 18µM, ELG1 genotoxic inconclusive, NPC1 prom act 2.5µM, Luc counter inactive and Rab9 promoter act 0.71µM.
For CC(C)(C)c1cc(NC(=O)Nc2ccccc2OC(F)(F)F)no1 the results were FLuc counter inactive, ELG1 genotoxic inactive, NPC1 prom act inactive and Rab9 promoter act inactive.
Screening O=C(Nc1nc2c(ccc3ccccc32)s1)c1ccco1 returned FLuc counter 13µM, SMN2 splice up inactive, ELG1 genotoxic inactive, NPC1 prom act inconclusive, Luc counter inactive and Rab9 promoter act inconclusive.
For CCCc1[nH]n(-c2nc3ccccc3s2)c(=O)c1C=NCCCOC the results were FLuc counter inactive, ELG1 genotoxic inactive, NPC1 prom act inactive and Rab9 promoter act inactive.
For CN(C)c1ccc(/C=N/NC(=O)c2sccc2-n2cccc2)cc1 the results were FLuc counter inconclusive, SMN2 splice up inactive, ELG1 genotoxic inactive, NPC1 prom act inconclusive, Luc counter inactive and Rab9 promoter act 4µM.
Screening CCN(c1ccccc1)c1ncnc2c1cnn2-c1ccc(OC)cc1 returned FLuc counter 6.7µM.
For CC(C)C(NC(=O)c1ccccc1F)C(=O)OCC(=O)c1ccc(F)cc1 (configuration not stated) the results were FLuc counter 3µM, SMN2 splice up inactive, ELG1 genotoxic inactive, NPC1 prom act inactive, Luc counter inactive and Rab9 promoter act inconclusive.
